Experimental findings from PubChem BioAssay (EPA / NIEHS) are described below.

Assay [1] is described as follows: ATG_E_Box_CIS: Attagene CIS-FACTORIAL HepG2 Assay for human Enhancer Box (E-box) (AID 2282936). The note with it: HepG2 E-box cis-reporter transcription, actives raise or lower the signal. Put shortly: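 DMSO served as negative control and baseline for bidirectional fitting. Human hepatoma HepG2 cells, transiently transfected with cis-reporter constructs, were dosed 24 h; reporter mRNA read by RT-PCR and capillary electrophoresis.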

A short description of assay [2]: ATG_M_61_CIS: Attagene CIS-FACTORIAL HepG2 Assay for M61 Transcription Factor (Internal Marker) (AID 2282937). The note with it: HepG2 Attagene CIS-FACTORIAL M61 internal marker reporter; actives raise or lower the signal. Put shortly:
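This endpoint serves as an internal background control within a multiplexed HepG2 cis-reporter panel. Cells are exposed for 24 h; reporter mRNA is amplified, fluorescently labelled and sized by capillary electrophoresis, with DMSO as negative control.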

Assay [3] is described as follows: ATG_EGR_CIS: Attagene CIS-FACTORIAL HepG2 Assay for human Early Growth Response 1 (EGR1) (AID 2282938). The note with it: HepG2 Attagene CIS-FACTORIAL EGR reporter mRNA; actives raise or lower the signal. Put shortly: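 HepG2, transient MRTU transfection (cis promoters), 24 h compound. RNA → RT (oligo-dT) → PCR → 6-FAM labelling → HpaI cut → CE fluorescence. Bidirectional fit, DMSO baseline.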

Assay [4] is described as follows: ATG_M_19_CIS: Attagene CIS-FACTORIAL HepG2 Assay for M19 Transcription Factor (Internal Marker) (AID 2282939). The note with it: HepG2 Attagene CIS-FACTORIAL M19 internal marker reporter; actives raise or lower the signal. Put shortly: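 Signals come from fluorescence of labelled reporter-specific PCR fragments resolved by capillary electrophoresis, following 24 h treatment of HepG2 cells transfected with cis-promoter reporter units; activity was fitted in both directions relative to DMSO.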

Assay [5] can be described thus: ATG_ERE_CIS: Attagene CIS-FACTORIAL HepG2 Assay for Estrogen Response Element (ERE) (AID 2282940). The note with it: HepG2 ERE cis-reporter, Attagene RNA transcript; actives raise or lower the signal. Put shortly:
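Fluorescence of capillary-separated, FAM-labelled reporter cDNA fragments indicates reporter mRNA levels in HepG2 cells exposed to chemicals for 24 h. Transient transfection with cis-regulated units; data fitted in both directions against DMSO.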

Assay [6] can be described thus: ATG_Ets_CIS: Attagene CIS-FACTORIAL HepG2 Assay for human Erythroblast Transformation Specific (ETS) (AID 2282941). The note with it: HepG2 ETS cis-reporter transcription, actives raise or lower the signal. Put shortly:
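Steps: transfect HepG2 with multiple reporter units; treat compound 24 h; isolate RNA, DNase-treat, reverse-transcribe; PCR-amplify, label with 6-FAM, digest with HpaI; separate by capillary electrophoresis. Activity fitted both directions versus DMSO.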

Assay [7] addresses Hepatocyte nuclear factor 3-beta (Homo sapiens) (UniProt Q9Y261). In words: ATG_FoxA2_CIS: Attagene CIS-FACTORIAL HepG2 Assay for human Forkhead box A2 (FOXA2) (AID 2282942). The note with it: HepG2 cis-reporter transcription factor activity, 24 h; actives raise or lower the signal. Put shortly:
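Cells: HepG2, transient multiplex reporter transfection. Exposure 24 h. Detection: reporter-specific RT-PCR, fluorescent labelling, restriction digest, capillary electrophoresis. Analysis: bidirectional curve fit, DMSO as negative control.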

Assay [8] can be described thus: ATG_FoxO_CIS: Attagene CIS-FACTORIAL HepG2 Assay for human Forkhead box O (FoxO) (AID 2282943). The note with it: HepG2 Attagene cis-reporter, FoxO element, mRNA; actives raise or lower the signal. Put shortly: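 HepG2, transient MRTU transfection (cis element, endogenous TFs). Dose 24 h. TriZol RNA → oligo(dT) RT → PCR → 6-FAM primer extension → HpaI cut → CE. Gain/loss vs DMSO.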

A short description of assay [9]: ATG_GATA_CIS: Attagene CIS-FACTORIAL HepG2 Assay for human GATA Binding Protein (AID 2282944). The note with it: HepG2 GATA cis-element reporter, Attagene multiplex mRNA; actives raise or lower the signal. Put shortly:
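After transfecting HepG2 cells with multiple cis-regulated reporter units, chemicals are dosed for 24 h; isolated RNA undergoes RT-PCR and fluorescent labeling before capillary electrophoresis, with activity expressed against DMSO.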

A short description of assay [10]: ATG_GLI_CIS: Attagene CIS-FACTORIAL HepG2 Assay for human Zinc Finger Protein GLI1 (AID 2282945). The note with it: HepG2, Attagene cis-factorial reporter mRNA, GLI element; actives raise or lower the signal. Put shortly:
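Bidirectional curve fits relative to DMSO, using reporter mRNA levels from RT-PCR plus capillary electrophoresis. Cells were HepG2 transiently carrying cis-regulated reporter constructs, harvested 24 h after dosing.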

Assay [11] can be described thus: ATG_GRE_CIS: Attagene CIS-FACTORIAL HepG2 Assay for human Glucocorticoid Response Elements (GRE) (AID 2282947). The note with it: HepG2 GRE cis-reporter, Attagene multiplex mRNA; actives raise or lower the signal. Put shortly:
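Assay uses human hepatoma HepG2 cells transfected with cis-promoter reporter units, exposed 24 h. mRNA from reporters detected by RT-PCR plus capillary electrophoresis; DMSO serves as negative control and baseline.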

Assay [12] is described as follows: ATG_ISRE_CIS: Attagene CIS-FACTORIAL HepG2 Assay for human Interferon Regulatory Factor 1 (IRF1) binding to an Interferon-Stimulated Response Element (ISRE) (AID 2282948). The note with it: HepG2 ISRE cis-reporter (Attagene), mRNA transcription readout; actives raise or lower the signal. Put shortly:
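Transfected HepG2 (multiple reporter transcription units, cis elements) dosed 24 h. RNA → oligo(dT) RT → PCR → 6-FAM primer extension → HpaI → CE. DMSO = negative control/baseline.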

A short description of assay [13]: ATG_M_32_CIS: Attagene CIS-FACTORIAL HepG2 Assay for M32 Transcription Factor (Internal Marker) (AID 2282949).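 Note: background control marker of the multiplexed CIS panel rather than a real target.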 The note with it: HepG2 Attagene cis-factorial M32 reporter, mRNA; actives raise or lower the signal. Put shortly: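 Internal background marker read-out: RT-PCR/capillary electrophoresis fluorescence of reporter transcripts from transiently transfected HepG2 cells after 24 h chemical exposure. Activity fitted bidirectionally relative to DMSO negative control.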

Assay [14] is described as follows: ATG_M_06_CIS: Attagene CIS-FACTORIAL HepG2 Assay for M06 Transcription Factor (Internal Marker) (AID 2282950). The note with it: HepG2 Attagene CIS-FACTORIAL M06 internal marker reporter; actives raise or lower the signal. Put shortly: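 HepG2 liver cells, 24 h exposure. Reporter transcripts from transfected cis-element constructs quantified by RT-PCR/capillary electrophoresis fluorescence. Bidirectional curve fit against DMSO.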

Assay [15] has as its target Hepatocyte nuclear factor 6 (Homo sapiens) (UniProt Q9UBC0). The experiment in a line: ATG_HNF6_CIS: Attagene CIS-FACTORIAL HepG2 Assay for human Hepatocyte Nuclear Factor 6 (HNF6) (AID 2282952). The note with it: HepG2 Attagene cis-factorial HNF6 reporter transcription; actives raise or lower the signal. Put shortly: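 Cells are HepG2 carrying transiently transfected cis-promoter reporter units. Treatment lasts 24 h, after which reporter transcripts are reverse-transcribed, amplified, FAM-labelled and sized by capillary electrophoresis. DMSO serves as baseline.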

Assay [16] has as its target Heat shock factor protein 1 (Homo sapiens) (UniProt Q00613). In words: ATG_HSE_CIS: Attagene CIS-FACTORIAL HepG2 Assay for human Heat Shock Transcription Factor 1 (HSE) (AID 2282953). The note with it: HepG2 HSE cis-reporter, Attagene RNA transcription; actives raise or lower the signal. Put shortly:
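Endogenous transcription factor activity captured via cis-promoter reporter units transfected into HepG2; treatment lasted 24 h. Fluorescence intensity of reporter fragments analysed with bidirectional curve fitting, DMSO baseline.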

Assay [17] is described as follows: ATG_MRE_CIS: Attagene CIS-FACTORIAL HepG2 Assay for human Metal Responsive Element (MRE) (AID 2282954). The note with it: HepG2 MRE cis-reporter transcription, Attagene multiplex; actives raise or lower the signal. Put shortly:
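After a 24 h chemical exposure, transiently transfected HepG2 cells yield RNA whose reporter sequences are amplified, FAM-labelled and sized by capillary electrophoresis. Curves are fitted bidirectionally relative to DMSO.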

The nature of assay [18]: ATG_PBREM_CIS: Attagene CIS-FACTORIAL HepG2 Assay for human Phenobarbital-responsive Enhancer Module (PBREM) (AID 2282955). The note with it: HepG2 PBREM cis-reporter, Attagene multiplexed transcription; actives raise or lower the signal. Put shortly: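 HepG2, transient MRTU transfection, 24 h dosing; RNA → oligo(dT) RT → PCR → 6-FAM extension → HpaI → CE. Bidirectional fit vs DMSO.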

Assay [19] concerns the target Hypoxia-inducible factor 1-alpha (Homo sapiens) (UniProt Q16665). In words: ATG_HIF1a_CIS: Attagene CIS-FACTORIAL HepG2 Assay for human Hypoxia Inducible Factor 1 (HIF1A) (AID 2282951). The note with it: HepG2 Attagene cis-factorial HIF1a reporter transcription; actives raise or lower the signal. Put shortly: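 HepG2, transient cis-reporter library, 24 h dosing. RNA → RT (oligo dT) → PCR → 6-FAM primer extension → HpaI → CE. Bidirectional curve fit vs DMSO.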

Activity calls are given as the source filed them. Rule for the calls: active = hit-call score of the fitted dose curve at least 0.9, where 1 is the maximum; inactive = score below 0.9.

Sequence of Hepatocyte nuclear factor 6 (Homo sapiens) (Q9UBC0 whole entry, looked up): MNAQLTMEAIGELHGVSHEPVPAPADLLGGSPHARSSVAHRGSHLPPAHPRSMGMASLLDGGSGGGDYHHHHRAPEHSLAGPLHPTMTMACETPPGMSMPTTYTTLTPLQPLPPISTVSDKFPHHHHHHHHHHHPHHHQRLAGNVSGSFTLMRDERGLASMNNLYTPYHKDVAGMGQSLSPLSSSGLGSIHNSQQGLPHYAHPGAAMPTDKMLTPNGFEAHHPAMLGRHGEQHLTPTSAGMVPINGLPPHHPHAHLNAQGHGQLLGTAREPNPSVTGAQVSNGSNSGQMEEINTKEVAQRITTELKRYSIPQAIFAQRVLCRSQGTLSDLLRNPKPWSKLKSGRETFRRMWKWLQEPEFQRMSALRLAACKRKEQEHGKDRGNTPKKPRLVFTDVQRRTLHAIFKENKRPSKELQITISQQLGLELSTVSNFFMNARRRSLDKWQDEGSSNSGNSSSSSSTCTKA
Sequence of Hepatocyte nuclear factor 3-beta (Homo sapiens) (Q9Y261 whole entry, looked up): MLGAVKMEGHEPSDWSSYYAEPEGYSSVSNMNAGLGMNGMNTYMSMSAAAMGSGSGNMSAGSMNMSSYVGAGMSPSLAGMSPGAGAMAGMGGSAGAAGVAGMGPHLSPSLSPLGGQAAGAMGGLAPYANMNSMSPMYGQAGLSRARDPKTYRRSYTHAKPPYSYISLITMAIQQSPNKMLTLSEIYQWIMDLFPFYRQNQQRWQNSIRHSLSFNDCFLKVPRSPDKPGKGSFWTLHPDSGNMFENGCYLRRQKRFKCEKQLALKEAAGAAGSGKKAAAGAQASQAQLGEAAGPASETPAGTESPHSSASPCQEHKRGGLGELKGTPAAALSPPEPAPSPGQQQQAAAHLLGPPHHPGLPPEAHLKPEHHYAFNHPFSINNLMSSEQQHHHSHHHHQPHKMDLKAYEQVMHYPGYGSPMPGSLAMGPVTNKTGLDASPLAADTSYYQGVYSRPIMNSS
Sequence of Hypoxia-inducible factor 1-alpha (Homo sapiens) (Q16665 whole entry, looked up): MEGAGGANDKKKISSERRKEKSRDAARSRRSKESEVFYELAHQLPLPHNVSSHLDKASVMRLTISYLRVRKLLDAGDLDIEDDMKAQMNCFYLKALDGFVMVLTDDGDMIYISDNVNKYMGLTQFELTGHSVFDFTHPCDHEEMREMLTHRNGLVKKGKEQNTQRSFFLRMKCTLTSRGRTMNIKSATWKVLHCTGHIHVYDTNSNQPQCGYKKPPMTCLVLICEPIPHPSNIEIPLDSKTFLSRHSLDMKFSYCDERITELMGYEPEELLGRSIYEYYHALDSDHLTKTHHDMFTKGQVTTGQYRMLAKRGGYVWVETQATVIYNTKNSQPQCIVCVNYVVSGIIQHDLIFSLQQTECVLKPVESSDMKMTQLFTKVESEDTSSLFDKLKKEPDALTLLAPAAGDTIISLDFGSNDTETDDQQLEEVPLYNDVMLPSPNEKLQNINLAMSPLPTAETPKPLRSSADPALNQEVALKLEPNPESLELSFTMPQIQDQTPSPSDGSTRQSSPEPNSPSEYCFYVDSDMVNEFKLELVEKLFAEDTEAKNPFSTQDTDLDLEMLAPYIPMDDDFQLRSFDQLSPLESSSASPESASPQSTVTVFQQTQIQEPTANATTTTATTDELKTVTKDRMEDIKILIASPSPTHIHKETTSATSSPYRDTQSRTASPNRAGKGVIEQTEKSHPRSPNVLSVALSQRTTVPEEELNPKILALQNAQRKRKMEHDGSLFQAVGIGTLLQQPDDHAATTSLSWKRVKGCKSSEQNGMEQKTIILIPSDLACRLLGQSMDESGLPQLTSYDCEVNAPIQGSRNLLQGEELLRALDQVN
Sequence of Heat shock factor protein 1 (Homo sapiens) (Q00613 whole entry, looked up, the tested form may be a part): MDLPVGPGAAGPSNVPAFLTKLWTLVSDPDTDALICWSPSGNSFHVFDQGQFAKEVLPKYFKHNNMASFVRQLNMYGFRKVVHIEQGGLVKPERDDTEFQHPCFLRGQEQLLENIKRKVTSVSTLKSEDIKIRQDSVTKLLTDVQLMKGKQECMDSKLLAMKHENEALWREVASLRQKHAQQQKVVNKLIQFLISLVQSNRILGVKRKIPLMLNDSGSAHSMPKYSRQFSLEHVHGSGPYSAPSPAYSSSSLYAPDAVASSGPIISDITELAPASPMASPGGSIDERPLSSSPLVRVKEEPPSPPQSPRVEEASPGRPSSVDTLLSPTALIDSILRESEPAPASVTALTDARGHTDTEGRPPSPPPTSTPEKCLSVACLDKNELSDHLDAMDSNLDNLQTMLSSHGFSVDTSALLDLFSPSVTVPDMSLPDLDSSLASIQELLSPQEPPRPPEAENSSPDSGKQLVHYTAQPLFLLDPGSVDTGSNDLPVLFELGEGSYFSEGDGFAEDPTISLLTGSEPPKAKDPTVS

For orientation: AC50 means the midpoint of the concentration-response curve, whichever way the signal moves. As for `C[C@]12C=CC(=O)C=C1CC[C@@H]1[C@@H]2[C@@H](O)C[C@@]2(C)[C@H]1CC[C@]2(O)C(=O)CO`, the result in assay [1], in assay [2], in assay [3], in assay [4], in assay [5] and in assay [6] was inactive. Further, the compound was called inactive in [7], in assay [8], in assay [9], in assay [10], in assay [12] and in assay [13]. Moreover, the call in assay [14], in assay [15], in assay [16], in [17] and in assay [18] was inactive. For the same compound, the AC50 in [11] is 0.394 µM (active).
As to `Nc1ccc(N=Nc2ccccc2)c(N)n1`, the values for the AC50 in assay [1], in assay [3] and in [17] were 70.9 µM (active), 70.5 µM (active) and 69.9 µM (active), respectively. Moreover, the outcome in [2], in assay [4], in assay [5], in assay [6], in assay [7] and in assay [8] was inactive. Also, the call in assay [9], in [10], in [11], in assay [12], in assay [13] and in [14] was inactive. Also, the compound was called inactive in [15], in assay [16] and in [18].
In the case of `CN(C)c1ccc(C(=N)c2ccc(N(C)C)cc2)cc1`, the concentration at half-maximal activity (AC50) is 56.6 µM (active) in assay [1]; 1.36 µM (active) in [3]; 0.721 µM (active) in assay [7]; 23 µM (active) in [12]; 0.816 µM (active) in [19]; 29.4 µM (active) in assay [16]. In addition, the results for the AC50 in assay [17] and in assay [18] were 6.69 µM (active) and 7.5 µM (active), respectively. The call in assay [2], in [4], in assay [5], in [6], in [8] and in assay [9] was inactive. The compound was called inactive in assay [10], in assay [11], in assay [13], in assay [14] and in assay [15].
Take `c1ccc(CNCc2ccccc2)cc1`: the result in assay [1], in assay [2], in assay [3], in assay [4], in assay [5] and in assay [6] was inactive. For the same compound, the call in [7], in assay [8], in assay [9], in assay [10], in [11] and in assay [12] was inactive. The outcome in assay [13], in [14], in [19], in assay [15], in assay [16] and in assay [17] was inactive. Besides, the result in [18] was inactive.
`CC(C)=CCC/C(C)=C\C#N`: the outcome in assay [1], in assay [2], in assay [3], in assay [4], in assay [5] and in assay [6] was inactive. Besides, the call in assay [7], in assay [8], in assay [9], in assay [10], in assay [11] and in assay [12] was inactive. The result in [13], in assay [14], in assay [19], in assay [16], in assay [17] and in [18] was inactive.
Take `NC(=O)OCC(COC(N)=O)c1ccccc1`: the outcome in [1], in [2], in assay [3], in [4], in assay [5] and in [6] was inactive. Also, the compound was classed as inactive in [7], in assay [8], in assay [9], in [10], in assay [11] and in assay [12]. The compound was classed as inactive in assay [13], in [14], in assay [16], in [17] and in [18].
For the compound `COC(=O)c1ccc2cc(C(=O)OC)ccc2c1`, the outcome in [1], in assay [2], in [3], in assay [4], in [5] and in assay [6] was inactive. In addition, the compound was classed as inactive in [7], in assay [8], in assay [9], in [10], in assay [11] and in [13]. The compound was called inactive in [14], in assay [19], in assay [15], in [16] and in assay [17].
